High-throughput results: PubChem BioAssay, several laboratories
Vif imaging – HIV Vif inhibition | actives 0.35% (n = 340,000) | HEK293T cells, Vif self-association by quenched fluorescence, imaging, 24 h | inhibition, % at 7.49 µM; in the data active means inhibition above about 50%, passing the limit was not always enough
NadD inh – blocks S. aureus nicotinate mononucleotide adenylyltransferase | purified NadD enzyme, colorimetric absorbance read-out | actives 0.78% (n = 360,000) | inhibition, % at 20 µM; in the data active means inhibition above about 26%
GRIN3A LBD mod – modulators (binders) of human NR3A ligand-binding domain; AID 1259313; Tm shift relative to glycine control, % at 25 µM; actives 2.5% (n = 340,000); NR3A LBD differential scanning fluorimetry, Tm shift; 0% = protein alone, 100% = glycine-bound protein;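 active means melting temperature shift of at least 10% of the positive control shift, at one fixed dose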
SMARCA2 activ – increases SMARCA2 function in MMTV reporter cells; activation, % at 9.1 µM; AID 652017; actives 1% (n = 370,000); MG213 cells, MMTV-luciferase reporter, dexamethasone, overnight; in the data active means activation above about 7.8%;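 further: 0% = vehicle wells and 100% = reference activator wells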
SKN-1 block – C. elegans SKN-1 inhibition; C. elegans VP596 Pgst-4::GFP/RFP ratio, acrylamide-induced, 24 h; inhibition, % at 21.8 µM; actives 0.49% (n = 360,000);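 active means interference check ratio from 0.5 to 1.5 plus GFP to RFP signal ratio inhibition reaching or exceeding a fixed threshold, cut at about 30% in these data, passing the limit was not always enough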
esBAF inh – blocks esBAF chromatin remodeling in mouse ES cells. Bmi1-luciferase knock-in reporter, 24 h; 100% = twice the neutral-well signal. reporter increase, % at 12.5 µM. AID 602393. actives 2% (n = 350,000); in the data active means activation above about 40%;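 further: 0% = median of the plate's neutral control wells and 100% = double that signal; a rise in the Bmi1 reporter signal indicates esBAF inhibition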
An asterisk follows results filed as active; i = inactive; nt = not tested or not shown. In the library only some 5.2% were active in any assay of this set; here they are far more common.

SMILES	Vif imaging	NadD inh	GRIN3A LBD mod	SMARCA2 activ	SKN-1 block	esBAF inh
COc1ccc(CN(C)C[C@@H]2OCCCC[C@H](C)Oc3ccc(NC(=O)CCC(F)(F)F)cc3C(=O)N([C@@H](C)CO)C[C@H]2C)cc1	nt	nt	nt	nt	nt	-2
O=C(Nc1cccc2ccccc12)c1cn(-c2ccccc2)nc1-c1cccs1	12	10	3	nt	15	nt
O=C(Nc1cccnc1)Nc1ccccc1Cl	5	-3	2	1	12	30
CN(CCCS(=O)(=O)[O-])c1ccc(/C=C/c2ccc3ccccc3[n+]2C)cc1	7	10	0	0	37*	13
Cc1ccc(C)c(OCc2cc(C(=O)N3C[C@@H](C)O[C@@H](C)C3)no2)c1	1	-5	4	6	3	76*
CCCNC(=O)N1C[C@H](C)[C@@H](OC)CN(C)C(=O)c2cc(NC(=O)CCC)ccc2OC[C@@H]1C	nt	nt	nt	nt	nt	1
CCOc1ccccc1NC(=O)NCCc1c[nH]c2ccccc12	-5	-6	5	-1	-14	-5
COCCCN(C(=O)c1ccccc1)c1nc(-c2ccc(OC)cc2)cs1	-1	-8	0	-3	0	-2
O=C(CSc1nc(-c2ccccc2)c(-c2ccccc2)[nH]1)Nc1ccc2c(c1)OCO2	-1	12	13*	4	10	nt
COc1cccc(NC(=O)c2ccc3c(c2)OCO3)c1	-3	-8	7	4	-10	-4
COc1cc([C@H]2OC[C@H]3[C@@H]2CO[C@@H]3c2ccc(O[C@H]3O[C@H](CO)[C@@H](O)[C@H](O)[C@H]3O)c(OC)c2)ccc1O[C@@H]1O[C@H](CO)[C@@H](O)[C@H](O)[C@H]1O	4	5	16*	0	-6	-5
COc1cccc(-c2noc(CCC(=O)Nc3cccnc3)n2)c1	2	5	1	0	3	52*
CN(c1ccccc1)c1ccc(/C=C/[N+](=O)[O-])cc1	0	12	16*	3	35	nt
O=Cc1ccccc1OCCCOc1cccc2cccnc12	-2	1	-1	7	-4	25
O=C(/C=C/c1ccccc1)NCCSCc1ccc(Cl)cc1	3	2	12*	-2	-1	nt
COCCNC(=O)C1=C(N)C(C(=O)Nc2ccc(C)c(S(=O)(=O)N3CCCCC3)c2)SC1=Nc1ccc(C)cc1C (stereo not given)	2	50*	9	nt	-3	-6
O=C1Nc2ccccc2S/C1=C/Nc1cccc(Cl)c1	123*	6	3	3	12	16
CCN=C1S/C(=C\c2ccc(O)c(OCC)c2)C(=O)N1CC	-4	-6	-1	5	0	nt
O=C(COc1ncnc2ccccc12)c1ccc2c(c1)OCCO2	-1	-10	2	7	-31	14
O=C1/C(=C/c2cccc([N+](=O)[O-])c2)CCc2ccccc21	136*	-4	11*	5	3	-12
CCN(CC)S(=O)(=O)c1ccc(N/N=C/c2ccc(O)cc2O)nc1	1	-1	24*	-3	4	nt
COc1ccc(-c2cnc3c(c2)C(=O)N([C@H](C)CO)C[C@H](C)[C@@H](CN(C)C(=O)Cc2ccccn2)O3)cc1	nt	nt	nt	nt	nt	-6
O=C(Nc1ccc2c(c1)OCO2)N[C@@H]1CC[C@@H](CCNC(=O)C2CCCC2)O[C@@H]1CO	nt	nt	nt	nt	nt	-3
Cc1ccc(C(=O)NCCNC(=O)CN2CCCC2)cc1	2	0	3	5	2	-4
Brc1csc(/C=N/Nc2nc3ccccc3s2)c1	-14	12	22*	0	17	nt
SMILES	Vif imaging	NadD inh	GRIN3A LBD mod	SMARCA2 activ	SKN-1 block	esBAF inh
O=C(COC(=O)CNS(=O)(=O)c1ccc(Br)cc1Cl)NC1CCCC1	20	-4	18*	-3	-9	-6
Cc1ccc(/C=N/c2sc3c(c2C#N)CCC3)s1	53*	3	3	3	1	29
COc1cccc(/C=N/NC(=O)c2nnn(-c3nonc3N)c2C(C)C)c1OCc1ccc(F)cc1	-9	4	6	nt	11	11
O=C(/C=C/c1cccc([N+](=O)[O-])c1)NCCSCc1ccc(Cl)cc1	-2	-1	5	0	16	nt
COc1ccc(NC(=O)c2cc(CC(C)C)on2)cc1OC	5	-3	-2	-1	-12	50*
O=C(Nc1cc(S(=O)(=O)Nc2ccccc2Cl)ccc1O)c1sc2cc(Cl)ccc2c1Cl	3	28	150*	-1	-6	nt
O=C1c2ccccc2C(=O)N1CCOc1cccc(Br)c1	1	-9	11*	6	25	41*
Cc1ccc(S(=O)(=O)N[C@H]2C=C[C@H](CC(=O)NCCN3CCCCC3)O[C@@H]2CO)cc1	nt	nt	nt	nt	nt	-4
Oc1ccc(-c2cn3c(n2)SCC3)cc1O	-6	11	0	-1	-2	7
COc1ccc(-n2nnc3c(=O)n(CC(=O)N4CCCc5ccccc54)cnc32)cc1	3	-3	12*	2	-3	-8
O=[N+]([O-])c1ccc2nc(NS(=O)(=O)c3ccccc3[N+](=O)[O-])sc2c1	6	-1	14*	2	-11	0
CCC(C)(C)C1CCC(=NNC(=S)Nc2cccnc2)CC1 (stereo not given)	8	0	4	0	-17	0
O=[N+]([O-])c1ccc(-c2cnc(SCc3ccccc3Cl)[nH]2)cc1	0	-1	13*	3	26	nt
C[C@@H]1CCCCO[C@H](CN(C)CC2CCCCC2)[C@H](C)CN([C@@H](C)CO)C(=O)c2cc(NS(=O)(=O)c3ccc(Cl)cc3)ccc2O1	nt	nt	nt	nt	nt	-5
CS(=O)(=O)N(Cc1ccc(C(=O)NN=C2CCCC2)cc1)c1ccccc1	4	-2	-1	-2	3	nt
O=C(N[C@@H]1CC[C@@H](CCn2cc(C3(O)CCCC3)nn2)O[C@H]1CO)C1CC1	nt	nt	nt	nt	nt	3
COc1cc(/C=C(\C#N)C(=O)NCC2CCCO2)ccc1OC(C)C (stereo not given)	-1	2	11*	8	5	nt
O=C(NC(=S)Nc1ccc(N2CCOCC2)cc1)c1ccccc1	2	-3	0	5	11	53*
O=C(Nc1ccc(N2CCCCC2)cc1)c1ccc2ccccc2n1	-18	-23	-1	4	69*	34
O=C(C1CCC(=O)N(C2CC2)C1)N1CCC(Oc2cccc(F)c2)CC1 (stereo not given)	2	-2	0	-1	-11	-1
